# From ChEMBL document CHEMBL4513216, “Probing the Open Global Health Chemical Diversity Library for Multistage-Active Starting Points for Next-Generation Antimalarials” (ACS Infect Dis, 2020)
# Among all 68,000 compounds or so, about 2,700 (4%) showed an effect of 50% or more. Shown is part of a subset that was picked to be rich in strong results.
# Test system: Plasmodium berghei
# Assay: Screen against P. berghei liver stage (PbLuc), transformed with Luciferase, at 2uM
# Format: functional, HepG2
# Details: tested at 2 uM
row,SMILES,INHIBITION [%]
1,Cc1nc(C2CCCN2CCCc2nc3ccccc3o2)no1 (centres undefined),17.19
2,Cc1nsc(C(=O)NCCc2ccccc2)n1,-7.16
3,O=C(c1ccsc1)N1CCN2C[C@H](OCc3cccnc3)C[C@H]2C1,16.22
4,CCN1CCOCC2(CCCN(C(=O)c3conc3C)C2)C1 (centres undefined),16.67
5,CSc1cc2c(cc1NC(=O)N(C)Cc1ccncc1)OCCO2,-10.36
6,COC[C@]1(O)CCN(C(=O)c2ccc(CN(C)C)o2)CC1(C)C,8.88
7,CCc1nnc(NC(=O)N(CCOC)Cc2ccc(C)o2)s1,83.98
8,O=C(NCC(O)c1ccc(F)c(F)c1)c1cccnc1O (centres undefined),-38.85
9,COc1cccc(C(O)CNC(=O)CC2CCCCC2)c1 (centres undefined),51.96
10,CN(C)S(=O)(=O)N1CCC2(COCc3cnc(-c4cccnc4)nc32)C1 (centres undefined),19.51
11,CN(C)Cc1nn(C)c2c1CCN(C(=O)CC1CC1)C2,-1.31
12,CN(C)C(=O)c1cccc(CN2CCN(CCO)CC2)c1,54.99
13,CN(CC(=O)Nc1cccnc1)CC1CCCN1c1cccnn1 (centres undefined),45.48
14,CCC(C)N1CCC2(CC1)CN(c1cncnc1)C(=O)CO2 (centres undefined),51.55
15,CN(C)C(=O)c1cccc(C[S+]([O-])CC(=O)NC2CCCC2)c1 (centres undefined),-13.12
16,CCOC(=O)N1CCC(NC(C)Cc2cc(C)n[nH]2)CC1 (centres undefined),-0.88
17,Cc1cnn(C2CCCN(C(=O)Cc3ccc4c(c3)CCO4)C2)c1 (centres undefined),11.95
18,CCn1cc(NC(=O)NC2CCCc3c2cnn3CCO)cn1 (centres undefined),56.57
19,O=C(c1cnccn1)N1C[C@@H]2OCC(=O)N(CC3CCCCC3)[C@@H]2C1,-26.14
20,COc1ccccc1C(CNC(=O)NCc1cc[nH]n1)N1CCCC1 (centres undefined),-10.44
21,CC(C)(C)NC[C@@H]1CCC[C@@H]2CN(Cc3csnn3)C[C@@H]21,-21.74
22,Cc1cc(C(=O)NC(CC(C)C)C(=O)Nc2cc[nH]n2)c(C)o1 (centres undefined),-36.72

row,SMILES,INHIBITION [%]
1,Cc1cccc(CSc2nnc(C)n2CC(N)=O)c1,20.41
2,CCSc1nc(N)c(NC(=O)c2ccc(C)cc2)c(=O)[nH]1,7.1
3,Cc1cc2c(=O)n(CCSc3cnn[nH]3)cnc2s1,39.99
4,CC(C)n1c(=O)[nH]c2cn(-c3ccc(Br)cc3)c(=O)n21,22.07
5,Cc1ccc(CN2CCC3(CC2)NC(=O)CC3c2ccccc2)s1 (centres undefined),57.85
6,Cn1cc(C(=O)N2CCCC(c3cc(O)n(C)n3)C2)cn1 (centres undefined),27.39
7,CCC(=O)NCC(=O)NC(C)c1ccc(OCCC(C)C)cc1 (centres undefined),-14.65
8,O=C(CN1C(=O)c2ccccc2C1=O)N1CCOC2(CCOCC2)C1,13.46
9,CS(=O)(=O)N1CCCCC12CCCN(Cc1nccs1)C2 (centres undefined),-14.74
10,Cc1cc(N(C)CCC(O)c2ccccc2)n2nccc2n1 (centres undefined),26.35
11,c1cc(CN2CCC(c3nnc4n3CCCCC4)CC2)c2nonc2c1,-60.89
12,Cc1ccc(-c2cc(CNC(=O)N3CCC(N(C)C)CC3)on2)cc1,23.24
13,Cc1noc(C(C)N2CCN(CC(=O)N3CCCC3)CC2)n1 (centres undefined),-14.01
14,CCOC(=O)CNC(=O)N1CCOC(CCc2ccccc2)C1 (centres undefined),-18.39
15,CC(C)c1ncc(CN2C[C@@H](CN3CCC(O)CC3)[C@@H](CO)C2)cn1,-142.15
16,CCN(CC)Cc1ccc(C(=O)N2CCN(CC(C)O)CC2)o1 (centres undefined),21.12
17,CCc1ccc(C(=O)N2C[C@@H]3COC[C@@H](C(=O)NC)[C@@H]3C2)cc1,-10.98
18,CO[C@@H]1CCN(Cc2ccoc2)C[C@@H]1Cc1ccccc1,28.46
19,O=c1c2ccccc2ncn1Cc1cc(C2CC2)[nH]n1,34.98
20,CN(C(=O)c1cc(F)ccc1F)[C@@H]1CC[C@@H](O)[C@@H]1O,41.21
21,COc1ncccc1CNCc1c(C)nn(C)c1N(C)C,11.2
22,Cc1ccn(CC(=O)NCCCOc2ccccc2F)c(=O)c1,15.2

row,SMILES,INHIBITION [%]
1,CC(C(=O)Nc1ccnn1C(C)C)N1CCN(Cc2ccccc2)CC1 (centres undefined),47.68
2,CCn1cncc1CN(Cc1ccc(OC)cc1OC)CC1CCCO1 (centres undefined),33.64
3,CC(C(=O)NCCOc1ccccc1)n1cncn1 (centres undefined),26.76
4,Cc1cc(NS(=O)(=O)c2cccs2)ccc1-n1cccc1C(=O)O,50.17
5,Cc1ccc(C2COCCN2C(=O)c2ccc(C#N)cc2)o1 (centres undefined),54.44
6,CCOCCC(=O)N1CCc2cccc(S(=O)(=O)N3CCOCC3)c2C1,23.82
7,Cc1cc(N2CCN(Cc3ccccc3)CC(O)C2)nc(N)n1 (centres undefined),24.44
8,COc1ccccc1CC1CCCN(C(=O)c2cn[nH]c2C)C1 (centres undefined),-62.85
9,Cc1noc(C)c1CN1CCc2ncnc(-c3ccccc3)c2CC1,-20.87
10,O=C1CN(C(=O)CN(CC2CCC2)CC(F)(F)F)CCN1,19.92
11,COc1ccc(NC(=O)CCC2CCCN(S(=O)(=O)C3CC3)C2)cc1Cl (centres undefined),13.99
12,CC(C)NC(=O)[C@@]12CCO[C@@H]1CCN(Cc1ccco1)C2,16.63
13,Cc1nc(CCN)cc(N2CCCN(C(=O)c3ccco3)CC2)n1,54.3
14,Cc1ccc(N2CCC(c3cc(Cc4ccccc4)n[nH]3)CC2)nn1,-45.89
15,Cc1nc2c(c(NC(C)C)n1)CCN(C1CCOCC1)CC2,53.44
16,COCC1Cn2nnc(-c3cnn(C)c3)c2CN1Cc1ccco1 (centres undefined),14.97
17,Cc1ccc(C(=O)N2CCc3ccc(=O)n(CCN(C)C)c3CC2)o1,5.77
18,COc1ccc2c(c1)C1(CCN(Cc3ccoc3)CC1)N(C)CC2,-11.19
19,Cc1ncncc1C(=O)N1CCCN(Cc2ncc(Cl)n2C)CC1,-16.3
20,O=C(Cc1cccs1)NCC1COCc2c(-c3ccoc3)nnn2C1 (centres undefined),24.34
21,CNC(=O)CN1C(=O)CCC12CCCN(Cc1ccccc1F)C2 (centres undefined),-12.98
22,Cc1nc(CO[C@H]2CN(Cc3cccs3)[C@@H]3COC[C@H]23)cs1,56.76

row,SMILES,INHIBITION [%]
1,CCCc1noc(CNc2ccc(C(=O)N3CCCC3)cc2C)n1,-11.2
2,Oc1cc(CNCCN2CCCCC2)nc2c(F)cccc12,-6.77
3,O=C(Nc1cnn(CCN2CCOCC2)c1)c1ccccc1Cl,28.33
4,Cc1ccc(C(CNCc2cccc3c2OCO3)N2CCOCC2)o1 (centres undefined),71.53
5,CCCN(CC1CC1)S(=O)(=O)c1ccc(NC(C)=O)cc1,-13.12
6,Cc1cc(C)nc(N2CCC(CNC(=O)c3ccccn3)CC2)n1,27.39
7,CCCc1nc(C(C)(C)NC(=O)C2CC(=O)N(CC3CC3)C2)no1 (centres undefined),71.48
8,CC(C)NC(=O)N1Cc2nccn2CC(COc2cccnc2)C1 (centres undefined),27.08
9,Cc1cccc(OCCCNC(=O)NC(C)c2nncn2C)c1 (centres undefined),-7.01
10,CCOCc1ccc(CNC(=O)N2CCC(C(N)=O)C2)cc1 (centres undefined),47.23
11,CN(C)C(=O)CN1C[C@H]2CC[C@@H](C1)N(Cc1c(Cl)cncc1Cl)C2,69.67
12,CNC(=O)CS(=O)(=O)C1CCN(S(=O)(=O)c2cccc(Cl)c2C)CC1,-52.21
13,CNC(=O)COC1COC2(CCN(c3ccc(C#N)cc3)CC2)C1 (centres undefined),14.97
14,Cc1ccc(CCN2CCCC23Cc2ccccc2CNC3=O)cc1 (centres undefined),57.24
15,CN(C)C1(CNc2nccc(C3CCCC3)n2)CCOCC1,1.1
16,N#CCCN(CCC#N)C(=O)CN(C1CC1)C1CCc2ccccc21 (centres undefined),12.84
17,CN(C)CCNC(=O)c1ccccc1NC(=O)c1cc(Cl)ccc1Cl,13.39
18,Cc1cc(CC(=O)NCC(O)c2ccc(OC(F)F)cc2)n[nH]1 (centres undefined),17.94
19,CCCN(Cc1cccc(OCCO)c1)Cc1ccccc1OC,-135.42
20,Nc1nc(C(=O)NCC2CCC3(CCNCC3)CO2)cs1 (centres undefined),-51.85
21,Cc1ncsc1CNC(=O)N1CCN(Cc2ccccc2)CC1C (centres undefined),51.4
22,CC(C)[C@@H]1CN(Cc2cnc(C3CCCCC3)nc2)C[C@H]1N(C)C,-1.57

row,SMILES,INHIBITION [%]
1,Cn1cnnc1S(=O)(=O)C1CCN(C(=O)c2ccco2)CC1,31.78
2,CCc1nccn1CCC(=O)N1CCN(c2ccccc2C)CC1C (centres undefined),-12.03
3,COC(=O)C1CCN(C(=O)NCC(C)Cc2cccs2)CC1 (centres undefined),55.39
4,CCCc1cc(C(=O)N(C)Cc2cccc3ncccc23)n(C)n1,-24.24
5,CN(Cc1ccc([S+](C)[O-])cc1)c1ccc(Br)cn1 (centres undefined),67.28
6,CC(NC(=O)N1CCCN(CC(F)F)CC1)c1ccco1 (centres undefined),1.06
7,CN(C)c1ncccc1CNc1cc(N2CCCC2CO)ncn1 (centres undefined),-1.02
8,CN(C)C(=O)N1CCN(c2ccc3ccc(C(=O)NC4CC4)cn23)CC1,23.26
9,Cc1n[nH]cc1CNC(C)c1cccc(N2CCCC2=O)c1 (centres undefined),11.31
10,CC(C)(CNc1ccccc1S(=O)(=O)C(F)F)N1CCOCC1,-64.31
11,CNC(=O)c1cc2c(nc1NCC(C)C)CCN(CC1CC1)CC2,57.85
12,CCc1ccc(S(=O)(=O)N2Cc3c(CN(C)C)nn(C)c3C2)cc1,48.09
13,CCN(CC1CN(CC2CCC2)CCO1)c1cccnn1 (centres undefined),47.61
14,Cc1nc(CN2CCN(S(=O)(=O)N3CCOCC3)CC2)oc1C,-9.04
15,COCc1cc(N(CC(F)F)C2CC2)n2ncnc2n1,3.59
16,COc1cccc2ccc(CN3CCN(c4ccncc4)CC3)nc12,65.42
17,CCOC(C)C(=O)NCCNS(C)(=O)=O (centres undefined),8.41
18,CCn1c(CN(C)C(=O)c2ccc(OC)nc2)nc2ccccc21,-33.03
19,CCc1csc(CNc2nc3c(s2)c(C)nn3C)n1,28.14
20,Fc1cnc(N2C[C@@H]3C[C@@H](c4nc(C5CC5)cs4)O[C@@H]3C2)nc1,3.53
21,CCc1noc(CNCCn2cc(C)cn2)n1,-24.75
